Compound activity: PubChem, The Scripps Research Institute Molecular Screening Center
TbREL1 primary: TbREL1 RNA ligase inhibitors, primary screen, biochemical, FRET fluorescence; 0.49% of 89,000 active; TbREL1 RNA ligation; AID 1117264, 2014; inhibition, % at 9.66 µM; RNA-editing ligase 1, mitochondrial (Trypanosoma brucei brucei), P86926;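 active = inhibition above the mean inhibition across all screened compounds plus 3 SD, cut at about 11% in these data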
Target sequence (P86926 whole entry, looked up): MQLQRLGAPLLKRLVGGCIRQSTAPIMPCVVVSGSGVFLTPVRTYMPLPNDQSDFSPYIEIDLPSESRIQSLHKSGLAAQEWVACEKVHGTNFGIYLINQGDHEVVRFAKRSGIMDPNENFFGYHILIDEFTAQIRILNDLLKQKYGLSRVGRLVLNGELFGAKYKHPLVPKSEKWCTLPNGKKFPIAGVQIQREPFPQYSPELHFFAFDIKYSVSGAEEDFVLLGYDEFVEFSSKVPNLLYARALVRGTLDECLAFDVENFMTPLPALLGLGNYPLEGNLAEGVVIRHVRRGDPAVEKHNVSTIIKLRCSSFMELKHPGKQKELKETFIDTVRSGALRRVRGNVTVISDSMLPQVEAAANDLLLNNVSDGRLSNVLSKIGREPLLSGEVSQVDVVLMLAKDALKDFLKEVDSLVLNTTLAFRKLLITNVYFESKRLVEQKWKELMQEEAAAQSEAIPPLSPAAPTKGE
TbREL1 conf: TbREL1 RNA ligase inhibitors, confirmation, biochemical, FRET fluorescence, triplicate; 37% of 390 active; shares compounds with TbREL1 primary; AID 1117282, 2014; TbREL1 RNA ligation; inhibition, % at 9.66 µM;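 active = mean inhibition across replicates above a set limit taken from the earlier primary screen, cut at about 11% in these data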
Large screens that a line does not name were inactive (follow-up assays come after a bar, where shown). This is one part of a sample in which hits are shown more often than they occur.

Cc1cccc(OCC(O)Cn2c(=N)n(CCN3CCCCC3)c3ccccc32)c1 (centres undefined)	TbREL1 primary 11.9 | TbREL1 conf inactive
CC(=O)Nc1sc2c(c1-c1nc3ccccc3s1)CCCNC2	none
CCC(C)Nc1nc(C)nc2c1nnn2Cc1ccccc1 (centres undefined)	none
Cc1nc2cc(C(F)(F)F)ccc2n1CCNc1nc(-c2ccc([N+](=O)[O-])c(Cl)c2)cs1	none
COc1ccc(NC(=S)N(CCCN2CCCC2)Cc2cccs2)cc1	none
CCc1ccc(CCNC(=O)OC2CC3CC2[C@H]2CCCCN2[C@H]3C)cc1 (some centres undefined)	none
CC(C)C[C@H](NC(=O)c1[nH]cnc1C(=O)N[C@@H](Cc1ccccc1)C(=O)OCc1ccccc1)C(=O)OCc1ccccc1	none
CCn1c2ccccc2c2cc(C=NNC(=O)CSc3nc4ccccc4c(=O)n3-c3ccccc3)ccc21	none
COC(=O)c1ccc[n+](CC(=O)c2ccc(Br)cc2)c1	TbREL1 primary 11.3 | TbREL1 conf inactive
CC(C)(C)Cc1c(C2CCCCC2)nc2ccc(Cl)cn12	none
Cc1ccc(C(C)C)c(OCCNCCc2ccccc2)c1	TbREL1 primary 13.2 | TbREL1 conf 15.2
COC(=O)C1CN(Cc2ccccc2)CCS(=O)(=O)N1Cc1cn(Cc2cccc(Cl)c2)nn1 (centres undefined)	none
COc1cccc(CN(C)C(=O)[C@H]2O[C@@H](n3cnc4c(=O)[nH]c(N)nc43)[C@H](O)[C@@H]2O)c1	TbREL1 primary 14.1 | TbREL1 conf 19.3
C=CCn1c(COc2ccc(C)cc2)nnc1SCc1ccc([N+](=O)[O-])cc1	none
Cc1cc(C)c[n+](CC(=O)c2ccccc2)c1	none
Cc1[nH]c2ccccc2c1C(=O)COC(=O)Cn1c(C)nc2ccccc21	none
Brc1ccc2nc(C3CCCCC3)c(CC3CCCCC3)n2c1	TbREL1 primary 11.3 | TbREL1 conf inactive
CC(C)c1cc(C(=O)O)c2ccccc2n1	TbREL1 primary 13.0 | TbREL1 conf inactive
O=C(CSc1nnc(-c2ccccn2)n1-c1ccc(Cl)cc1)Nc1cccc2ccccc12	none
O=C(O)c1cc(Sc2ccc(Br)cc2)nc2ccccc12	none
Nc1[nH]c(C(=O)c2ccccc2)c(-c2ccc(Cl)cc2Cl)c1C(=O)NCCC1=CCCCC1	none
NCCN1CCN(S(=O)(=O)c2ccc3c(c2)CCN3C(=O)C2CCC2)CC1	none
COc1ccc(C(=O)c2[nH]c(N)c(C(=O)c3ccccc3)c2-c2ccc(OC)c(OC)c2)cc1	none
Cc1ccc(-c2nnc(SCC(=O)Nc3ccc4c(c3)OCCO4)n2-c2ccc(Cl)cc2)cc1	none
Cc1nc(N2CCCCC2C)c2nnn(Cc3ccccc3)c2n1 (centres undefined)	none
O=C(CCN1CCCCCC1)Nc1cccc(Cl)c1	none
Cc1ccc2nc(C3CCCCC3)c(Cc3ccccc3C(F)(F)F)n2c1	none
O=C(Nc1ccccc1Cl)OC1CC2CC1[C@H]1CCCCN1[C@H]2Cc1ccccc1 (some centres undefined)	none
O=C(O)CCN1C(=O)/C(=C/c2ccc(F)cc2F)SC1=S	none
COc1ccc(CN2CCC(CNC(=O)NC(C)C)CC2)cc1	none
C/C(=N\Nc1cc(N2CCOCC2)nc(C)n1)c1cccc([N+](=O)[O-])c1	TbREL1 primary 11.6 | TbREL1 conf inactive
O=C(CSc1nnc(SCc2cccc3ccccc23)s1)Nc1ccc(Oc2ccccc2)cc1	none
OCCOCCn1c(CCNc2nc(-c3ccc(F)cc3)cs2)nc2cc(C(F)(F)F)ccc21	none
CCOc1ccc(-n2c(SCC(=O)Nc3ccc(S(=O)(=O)Nc4nccs4)cc3)nnc2-c2ccncc2)cc1	none
Cc1cc(C)nc(N2CCN(C(=O)CSc3nc4ccccc4nc3N3CC(C)OC(C)C3)CC2)n1 (centres undefined)	none
c1ccc(CCNCCOc2ccccc2)cc1	none
N=c1n(CCO)c2ccccc2n1CCN1CCCCC1	none
CCCCNC(=O)O[C@H]1CC[C@@]23CCCN2C(=O)CCC[C@H]3C1	TbREL1 primary 13.5 | TbREL1 conf inactive
O=C(c1ccc(-c2ccccc2Cl)o1)N1CCCCCCC1	TbREL1 primary 12.9 | TbREL1 conf inactive
O=C(CSc1nc2ccccc2n1CCc1ccccc1)c1ccc(O)c(O)c1	none
Cc1onc(-c2ccccc2Cl)c1C(=O)N1CCCCC1	none
COc1ccc(-n2c(SCC(=O)Nc3ccccc3-c3ccccc3)nnc2-c2ccccn2)cc1	none
O=C(NCCc1ccccc1)O[C@H]1CC[C@@]23CCCN2C(=O)CCC[C@H]3C1	none
COc1ccc(CN2CN3CCc4ccccc4C3CS2(=O)=O)cc1 (centres undefined)	none
O=C(NCc1ccccc1)O[C@@H]1CC[C@@]23CCCN2C(=O)CCC[C@H]3C1	none
O=C(C1CCN(c2cncnc2)CC1)N1CCCC1	none
CC(=O)N1CCN(c2nc(-c3ccco3)c3c(c2C#N)CC(C)(C)SC3)CC1	none
Cc1cc(C(N)=O)c2ccccc2n1	none
CC1(C)Cc2c(c(-c3ccco3)[nH]c(=O)c2C#N)CS1	TbREL1 primary 15.0 | TbREL1 conf inactive
Cc1ccc(C(C)C)c(OCCNS(C)(=O)=O)c1	none
CC(NCc1ccco1)C(=O)N1CCOCC1 (centres undefined)	none
O=C(c1ccc(-c2ccc([N+](=O)[O-])cc2)o1)N1CCCCCCC1	none
CCn1c(SCC(=O)Nc2cccc3ccccc23)nnc1-c1cccs1	none
COC(=O)[C@@H](Cc1ccccc1)NC(=O)[C@H]1O[C@@H](n2cnc3c(=O)[nH]c(N)nc32)[C@H](O)[C@@H]1O	none
Cc1ccccc1CNC(=O)c1cccc2c1C(=O)N(Cc1cccnc1)C2	none
O=C(C[n+]1ccc2ccccc2c1)c1ccccc1	none
C/C(=N\Nc1ccc(Cl)c(C(=O)O)c1)c1cccc([N+](=O)[O-])c1	none
Fc1ccc(-c2cc(-c3nnc4sc(-c5cccs5)nn34)[nH]n2)cc1	none
O=[N+]([O-])c1cc(-c2csc(NCCc3nc4cc(C(F)(F)F)ccc4n3CCCO)n2)ccc1Cl	TbREL1 primary 19.1 | TbREL1 conf inactive
COc1ccc(OCC(O)Cn2c(=N)n(Cc3ccccc3)c3ccccc32)cc1 (centres undefined)	none
S=C(Nc1cccc(Cl)c1)N(CCCN1CCCC1)Cc1cccn1Cc1ccc(Cl)cc1	TbREL1 primary 11.4 | TbREL1 conf inactive
CC(C)C[C@H](NC(=O)c1nc[nH]c1C(=O)N[C@@H](CC(C)C)C(=O)OCc1ccccc1)C(=O)OCc1ccccc1	none
Cc1nc(N/N=C/c2cccc(F)c2)cc(N2CCOCC2)n1	none
C[C@H]1[C@@H](NC(=O)Cc2ccsc2)CC[C@@]23CCCN2C(=O)CCC[C@@H]13	none
O=C(NC1CCCCN(Cc2ccc(Cl)cc2)C1=O)C(c1ccccc1)c1ccccc1 (centres undefined)	none
COC(=O)[C@]12C[C@H](CC(=O)NCc3cccc(C(F)(F)F)c3)C(=O)N(Cc3ccco3)C1=C[C@H](C1CCCC1)O[C@@H]2C	none
CSc1ccc(-c2csc(N3CCC(C(N)=O)CC3)n2)cc1	none
CC(C)C[C@@H](CNCC(=O)[C@H](C)NC(=O)c1[nH]cnc1C(=O)N[C@@H](C)CN)NC(=O)c1nc[nH]c1C(=O)N[C@@H](Cc1ccccc1)C(=O)O	TbREL1 primary 11.5 | TbREL1 conf inactive
CC(CNC(=O)[C@H]1O[C@@H](n2cnc3c(=O)[nH]c(N)nc32)[C@H](O)[C@@H]1O)c1ccccc1 (some centres undefined)	none
CC1(C)Cc2c(c(-c3ccccc3)[nH]c(=O)c2C#N)CS1	none
Cc1nc2ccccc2n1CC(=O)c1ccc(O)c(O)c1	TbREL1 primary 16.0 | TbREL1 conf 15.5
